In PubChem BioAssay:
Active and inactive are the calls of the source. Unless noted, no rule for the calls is given here.

Legend:
[1] = compound effects on lung adenocarcinoma cell viability – A549, calcein-AM fluorescence, 48 h, basal, profiling panel (AID 1162); conditions: higher = more signal; also: test concentration not given here
[2] = compound effects on differentiated 3T3-L1 adipocyte viability – cell-based, 3T3-L1 adipocytes, calcein-AM fluorescence, 48 h, basal, profiling panel (AID 1163); conditions: 3T3-L1 adipocytes viability, higher = more signal; also: test concentration not given here
[3] = compound effects on hepatocellular carcinoma cell viability – HepG2, calcein-AM fluorescence, 48 h, basal, profiling panel (AID 1164); conditions: higher = more signal; also: test concentration not given here
[4] = compound effects on multiple myeloma cell viability – MM1S, calcein-AM fluorescence, 48 h, basal, profiling panel (AID 1165); conditions: higher = more signal; also: test concentration not given here
[5] = calcein-AM signal in unstimulated myeloma cells – cell-based, calcein-AM fluorescence, 48 h, PK04 Diversity Set, profiling panel (AID 1166); conditions: RPMI8226 myeloma viability, higher = more signal;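 also: cells grown under basal conditions without added stimulus; test concentration not given here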
[6] = JC-1 mitochondrial signal, unstimulated HepG2 cells – cell-based, JC-1 fluorescence, 24 h, 100 nL compound, profiling panel (AID 1167); conditions: HepG2 mitochondrial potential, higher = more signal; also: test concentration not given here
[7] = JC-1 mitochondrial signal, unstimulated adipocytes – cell-based, JC-1 fluorescence, 3T3-L1 adipocytes, 24 h, 100 nL compound, profiling panel (AID 1168); conditions: JC-1 mitochondrial fluorescence, higher = more signal, called active from +8 up or from −8 down; also: test concentration not given here
[8] = JC-1 mitochondrial signal, unstimulated myeloma cells – cell-based, JC-1 fluorescence, RPMI8226, 24 h, 100 nL compound, profiling panel (AID 1169); conditions: JC-1 mitochondrial potential fluorescence, higher = more signal; also: test concentration not given here
[9] = JC-1 mitochondrial signal, unstimulated MM1S myeloma – cell-based, JC-1 fluorescence, 24 h, 100 nL compound, profiling panel (AID 1170); conditions: MM1S mitochondrial potential, higher = more signal; also: test concentration not given here
[10] = resazurin metabolic signal in A549 cells – cell-based, resazurin fluorescence, 24 h, PK04 Diversity Set, profiling panel (AID 1171); conditions: A549 viability, higher = more signal, called active from +8 up or from −8 down; also: test concentration not given here
[11] = resazurin metabolic signal in HepG2 cells – cell-based, resazurin fluorescence, 24 h, PK04 Diversity Set, profiling panel (AID 1172); conditions: HepG2 viability, higher = more signal; also: test concentration not given here
[12] = budding yeast growth changes without added modifier – OD600, strain BY4716, 24 h, basal condition, primary screen (AID 1173); conditions: S. cerevisiae BY4716 growth, OD600, 24 h; higher = more signal, called active from +8 up or from −8 down
[13] = viability profiling in MM1S myeloma cells – cell-based, resazurin fluorescence, basal, 24 h, PK04 Diversity Set, profiling panel (AID 1174); conditions: higher = more signal, called active from +8 up or from −8 down; also: test concentration not given here
[14] = biological target: Dihydroorotate dehydrogenase (quinone), mitochondrial (Plasmodium falciparum (isolate 3D7)) (UniProt Q08210); assay: inhibition of P. falciparum DHODH – biochemical, C-terminal His tag, absorbance 600 nm, primary screen (AID 1175); conditions: PfDHODH enzyme, DCIP absorbance 600 nm; higher = more signal, called active from +8 up or from −8 down;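 also: recombinant parasite enzyme with a five histidine tag at its C terminus; test concentration not given here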
Dihydroorotate dehydrogenase (quinone), mitochondrial (Plasmodium falciparum (isolate 3D7)), sequence (Q08210 whole entry, looked up): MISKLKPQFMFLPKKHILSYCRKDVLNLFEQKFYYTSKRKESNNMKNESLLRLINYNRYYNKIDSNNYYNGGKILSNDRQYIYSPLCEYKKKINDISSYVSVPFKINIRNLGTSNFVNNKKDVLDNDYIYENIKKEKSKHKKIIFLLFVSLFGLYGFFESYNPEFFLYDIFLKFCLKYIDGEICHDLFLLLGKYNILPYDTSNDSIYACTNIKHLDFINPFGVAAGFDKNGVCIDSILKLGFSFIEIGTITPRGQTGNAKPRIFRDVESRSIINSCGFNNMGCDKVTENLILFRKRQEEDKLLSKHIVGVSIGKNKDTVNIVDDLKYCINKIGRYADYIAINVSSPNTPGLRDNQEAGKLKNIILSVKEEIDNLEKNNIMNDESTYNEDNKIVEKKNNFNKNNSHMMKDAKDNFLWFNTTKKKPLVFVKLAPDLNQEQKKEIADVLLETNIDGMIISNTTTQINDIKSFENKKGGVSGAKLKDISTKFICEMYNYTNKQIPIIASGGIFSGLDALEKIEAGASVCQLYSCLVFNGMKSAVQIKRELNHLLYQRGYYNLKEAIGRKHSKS

[15] = inhibition of PAO1 biofilm formation – strain PAO1, LB-PBS medium, absorbance 600 nm, primary screen (AID 1176); also: test concentration not given here; conditions: P. aeruginosa PAO1 growth/biofilm, A600, 12 h; higher = more signal
[16] = growth modulation of vineyard yeast isolate – strain RM11-1a, OD600, basal, 24 h, primary screen (AID 1177);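 also: cultures grown under basal conditions with no added stressor; test concentration not given here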; conditions: S. cerevisiae RM11-1a growth, OD600, 24 h; higher = more signal, called active from +8 up or from −8 down
[17] = growth of efflux-deficient E. coli DRC39 – strain DRC39, OD650, 24 h, E. coli filamentation inducers, primary screen (AID 1178);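 also: growth measured as culture turbidity by optical density at 650 nm; test concentration not given here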; conditions: E. coli DRC39 acrAB, higher = more signal, called active from +8 up or from −8 down
[18] = growth of efflux-deficient E. coli DRC39 – strain DRC39, OD650, 48 h, E. coli filamentation inducers, primary screen (AID 1179);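 also: screen aims at cell division blockers that make cells filament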; conditions: E. coli DRC39 delta-acrAB growth, higher = more signal, called active from +8 up or from −8 down
[19] = viability profiling in RPMI8226 myeloma cells – cell-based, resazurin fluorescence, basal, 24 h, PK04 Diversity Set, profiling panel (AID 1180); conditions: higher = more signal;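 also: RPMI8826 multiple myeloma cell line at 5000 cells per well; test concentration not given here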
[20] = biological target: E3 ubiquitin-protein ligase XIAP (Homo sapiens) (UniProt P98170); assay: small molecules binding XIAP protein – biophysical, small-molecule microarray, fluorescence 635 nm, primary screen (AID 1181); conditions: higher = more signal;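 also: score merges 667 nm emission and signal to noise over triplicate slides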
E3 ubiquitin-protein ligase XIAP (Homo sapiens), sequence (P98170 whole entry, looked up): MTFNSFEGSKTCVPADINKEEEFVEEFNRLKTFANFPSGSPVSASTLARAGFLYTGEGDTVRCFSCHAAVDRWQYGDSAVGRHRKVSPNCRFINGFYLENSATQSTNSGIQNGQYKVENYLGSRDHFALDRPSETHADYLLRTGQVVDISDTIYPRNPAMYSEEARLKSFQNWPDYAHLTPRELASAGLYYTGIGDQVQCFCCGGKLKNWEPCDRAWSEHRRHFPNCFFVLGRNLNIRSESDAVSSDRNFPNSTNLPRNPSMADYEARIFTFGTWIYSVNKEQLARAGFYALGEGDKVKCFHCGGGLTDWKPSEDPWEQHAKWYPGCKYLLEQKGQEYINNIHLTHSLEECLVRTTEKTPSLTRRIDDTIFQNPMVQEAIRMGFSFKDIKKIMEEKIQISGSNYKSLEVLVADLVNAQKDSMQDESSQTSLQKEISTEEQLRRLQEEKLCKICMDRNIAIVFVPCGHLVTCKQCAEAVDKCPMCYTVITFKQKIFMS

Row | SMILES | z-score [1] | z-score [2] | z-score [3] | z-score [4] | z-score [5] | z-score [6] | z-score [7] | z-score [8] | z-score [9] | z-score [10] | z-score [11] | z-score [12] | z-score [13] | composite z-score [14] | z-score [15] | z-score [16] | z-score [17] | z-score [18] | z-score [19] | composite z-score [20]
1 | COC(=O)[C@@]1(Cc2ccc(F)cc2)[C@H]2c3cc(C(=O)N(C)C)n(CCc4ccc(OC)c(Br)c4)c3C[C@H]2CN1C(=O)c1ccccc1 | -2.25 | 0.0834 | -1.42 | -3.29 | -4.63 | -1.68 | -0.662 (inactive) | -0.812 | -2.89 | -2.93 (inactive) | -1.73 | 0.233 (inactive) | -8.44 (active) | -3.85 (inactive) | 2.7 (inactive) | 0.399 (inactive) | -0.893 (inactive) | -1.49 (inactive) | -5.69 | -0.337
2 | CC1CC/C=C\[C@H]2OC34C=CCN(C(C)(C)C)C(=O)[C@H]3N(CCCCCO)C(=O)[C@@H]4C2C(=O)O1 (stereo not given in full) | 0.0683 | 0.525 | 0.0474 | 0.719 | -0.561 | -0.589 | -0.226 (inactive) | 0.592 | -0.203 | -0.146 (inactive) | -0.643 | 0.349 (inactive) | 0.285 (inactive) | 0.797 (inactive) | 0.121 (inactive) | -0.202 (inactive) | 0.338 (inactive) | 0.338 (inactive) | 0.0992 | -0.102
3 | COC(=O)[C@@]1(Cc2ccc(OC)cc2)[C@H]2c3cc(C(=O)N4CCCC4)n(CCO)c3C[C@H]2CN1C(=O)c1ccccc1 | -0.832 | 0.929 | 0.519 | -1.25 | -0.974 | 1.59 | -1.55 (inactive) | 0.506 | -1.35 | -1.07 (inactive) | -1.39 | 0.91 (inactive) | -2.2 (inactive) | -0.203 (inactive) | 0.632 (inactive) | 0.941 (inactive) | -0.614 (inactive) | -1.21 (inactive) | -0.861 | 0.311
4 | [N-]=[N+]=NCc1ccccc1[C@@H]1OC(c2ccc(OCCCO)cc2)=N[C@]1(CCS(=O)(=O)c1ccccc1)C(=O)O | 0.338 | -0.801 | 1.05 | 0.078 | -0.206 | -1.69 | -1.02 (inactive) | -0.178 | -1.39 | -0.216 (inactive) | -0.274 | -0.577 (inactive) | -0.906 (inactive) | 0.456 (inactive) | -0.0583 (inactive) | 0.275 (inactive) | -0.447 (inactive) | 0.0549 (inactive) | -1.4 | 0.0537
5 | CCCCC(CC)C(O)C1C=CC2C(=O)N(C)C(=O)C2N1Nc1ccccc1 (stereo not given) | -0.959 | -1.12 | -0.195 | -0.0591 | -0.885 | -1.02 | -1.03 (inactive) | -0.3 | -0.348 | -0.83 (inactive) | -0.339 | -0.027 (inactive) | -0.916 (inactive) | -0.206 (inactive) | 0.723 (inactive) | 0.468 (inactive) | -0.861 (inactive) | -0.389 (inactive) | -0.97 | 0.0297
6 | C=CC[C@]1(C(=O)N2CCOCC2)COC(c2ccc(OCCCO)cc2)=N1 | -0.559 | 0.147 | -0.814 | -0.405 | -1.21 | -0.658 | -0.142 (inactive) | 0.846 | -0.422 | 1.47 (inactive) | 1.31 | -1.37 (inactive) | 0.574 (inactive) | -0.214 (inactive) | 0.124 (inactive) | -0.19 (inactive) | 0.904 (inactive) | 0.46 (inactive) | 0.0543 | 0.0055
7 | CCCNC(=O)[C@@]1(Sc2ccc(C)cc2)CC(=O)N(C2Cc3ccccc3C2)[C@@H]1c1ccc(CO)cc1I | 0.877 | 0.331 | 0.544 | -1.54 | -1.85 | -0.574 | -0.0979 (inactive) | -0.778 | -0.987 | 0.309 (inactive) | -0.463 | -2.31 (inactive) | -1.67 (inactive) | -0.141 (inactive) | 0.518 (inactive) | -0.564 (inactive) | 0.599 (inactive) | -0.0019 (inactive) | -1.55 | -0.0286
8 | COCCOC(=O)N1C(=O)[C@@]2(c3ccccc31)[C@H](C(=O)NC[C@H](O)c1ccccc1)[C@H]1C(=O)O[C@H](c3ccccc3)[C@H](c3ccccc3)N1[C@@H]2c1ccc(O)cc1 | 0.0528 | 2.18 | -0.921 | -1.12 | -3.46 | -1.33 | -0.221 (inactive) | -1.32 | -0.0503 | 0.0737 (inactive) | 0.248 | 0.64 (inactive) | -0.65 (inactive) | -0.0106 (inactive) | 0.269 (inactive) | 1.64 (inactive) | -0.236 (inactive) | -0.803 (inactive) | -0.773 | -0.103
9 | NC(=O)NCC#Cc1ccc2c(c1)[C@]1(C(=O)N2)[C@H](C(=O)N2CCN(c3ncccn3)CC2)[C@H]2C(=O)O[C@H](c3ccccc3)[C@H](c3ccccc3)N2[C@@H]1c1ccc(O)cc1 | 0.348 | -0.173 | -0.388 | -0.977 | 0.18 | -1.99 | -1.02 (inactive) | -0.315 | 0.247 | -0.292 (inactive) | -0.727 | 1.14 (inactive) | -0.234 (inactive) | -2.21 (inactive) | 1.16 (inactive) | 0.939 (inactive) | -0.192 (inactive) | -0.15 (inactive) | -1.36 | -0.0577
